Data: PubChem BioAssay (Tox21)
Results filed as inconclusive are left out. A call without a number means that no potency is given here. A number with no mark means an inactive call. Calls of active or inactive are those of the source. Calls come from the whole dose curve; as a rule, active = well fitted cell-killing curve with a large enough effect in the repeat runs; inconclusive = weak or mixed curves, or effect the other way; inactive = no such curve, though single readings can be large or run the other way.

assay: qHTS assay for identifying genotoxic compounds that show differential cytotoxicity against isogenic chicken DT40 cell lines with known DNA damage response pathways - Rev3 mutant cell line (AID 743014); conditions: chicken DT40 Rev3-/- viability, CellTiter-Glo, 40 h; series mostly up to 68.4 µM; note: nearly all actives have a fitted effect of over 55% in size
Description: National Center for Advancing Translational Sciences [NCATS]
NIH Chemical Genomics Center [NCGC]
U.S. Environmental Protection Agency [EPA]
National Institutes of Environmental Health Sciences [NIEHS]
National Toxicology Program [NTP]
U.S. Food and Drug Administration [FDA]
DNA repair pathways play a critical role in cellular homeostasis by repairing DNA damage induced by endogenous processes and xenobiotics. Isogenic chicken DT40 cell lines deficient in different DNA repair pathways can be used to identify genotoxic compounds and aid in characterizing the nature of the DNA damage induced. Two DNA repair-deficient cell lines with disrupted genes, Rad54/Ku70 or Rev3, were used to screen the Tox21 10K compound library. Possible genotoxicity was based on the presence of a significant increase in cytotoxicity in one or more of the DNA repair-deficient cell lines compared to that observed in the parental DNA repair-proficient cell line. CellTiter Glo viability assay (Promega, Madison, WI) was used to measure cell viability in these cells after compound treatment. This assay includes the data from the Rev3 mutant cell line.
Tox21 Assay Protocol Summary:
300 DT40 mutant cells in 5 uL/well were dispensed into white, solid-bottom 1536-well plates using a Multidrop Combi (ThermoFisher Scientific, Waltham, MA) dispenser. After the assay plates were incubated at 37 C/5% CO2 for approximately 0.5 hour, 23 nL of compounds dissolved in DMSO, positive controls or DMSO only was transferred into the assay plate by a pintool work station (Kalypsys, San Diego, CA). The assay plates were incubated at 37 C/5% CO2 for 40 hours. After 5 uL per well of CellTiter-Glo reagent was added into each well of the assay plates, the plates were incubated for 30 min at room temperature and the luminescence intensity of the plates was measured using a ViewLux (PerkinElmer, Shelton, CT) plate reader.
Potency is the fitted concentration of half-maximal effect.

| Structure (SMILES) | Potency | activity, negative = cytotoxicity |
| --- | --- | --- |
| C=C(C)C(=O)OCCCCCCCCCCCCCCCCCC | inactive | – |
| CCCC(C)C(=O)O (stereo not given) | inactive | – |
| CC(C)[C@H](N)C(=O)OCCOCn1cnc2c(=O)[nH]c(N)nc21 | 23.7 µM (active) | – |
| CCCC(C)CO (stereo not given) | inactive | – |
| Cc1onc(-c2ccccc2)c1-c1ccc(S(N)(=O)=O)cc1 | inactive | – |
| CCCCCCCCCCCl | inactive | – |
| COC(=O)C1=C(C)NC(C)=C(C(=O)OCC(C)=O)C1c1ccccc1[N+](=O)[O-] (stereo not given) | 11.9 µM (active) | – |
| CC(C=O)Cc1ccc(C(C)C)cc1 (stereo not given) | inactive | – |
| NC(=O)Nc1nc2ccccc2[nH]1 | inactive | – |
| FC(F)(F)C(F)(F)C(F)(F)C(F)(F)C(F)(F)C(F)(F)C(F)(F)C(F)(F)C(F)(F)C(F)(F)F | – | -1.46% [at 8.53 µM] |
| Oc1cc(O)c2c(c1)O[C@H](c1ccc(O)c(O)c1)[C@H](O)C2 | inactive | – |
| COC(=O)[C@H]1[C@H]2C[C@@H]3c4[nH]c5cc(OC)ccc5c4CCN3C[C@H]2C[C@@H](OC(=O)COc2ccc(OC)cc2)[C@@H]1OC | 33.5 µM (active) | – |
| CC(=O)N[C@@H](CCC(N)=O)C(=O)O | inactive | – |
| CC(=O)OC(C)(C)C | inactive | – |
| COC(C(=O)O)c1ccccc1 (stereo not given) | inactive | – |
| NC(=O)CCCCC1CCSS1 (stereo not given) | inactive | – |
| CC(C)c1cccc(O)c1 | inactive | – |
| C#CC(C)(O)CC(C)C (stereo not given) | inactive | – |
| COc1cccc(Br)c1 | inactive | – |
| CC(C)c1ccc2oc3nc(N)c(C(=O)O)cc3c(=O)c2c1 | inactive | – |

| Structure (SMILES) | Potency | activity, negative = cytotoxicity |
| --- | --- | --- |
| CCC(=O)Nc1cccc(N)c1 | inactive | – |
| CC(=O)O[C@H](CC(=O)[O-])C[N+](C)(C)C | inactive | – |
| CCC(=O)c1cccc(Cl)c1 | inactive | – |
| C=C(C)[C@@H]1CCC2=CC(=O)C[C@@H](C)[C@]2(C)C1 | inactive | – |
| CCCCC1CCCCC(=O)O1 (stereo not given) | inactive | – |
| CC(C)CCCCCCN | inactive | – |
| C[N+](C)(C)CC[N+]1(C)Cc2c(Cl)c(Cl)c(Cl)c(Cl)c2C1 | inactive | – |
| CNc1ncnc2nc[nH]c12 | inactive | – |
| CCCC(=O)O[C@]1(C(=O)CCl)[C@@H](C)C[C@H]2[C@@H]3CCC4=CC(=O)C=C[C@]4(C)[C@@]3(F)C(=O)C[C@@]21C | 7.5 µM (active) | – |
| OC1OC[C@@H](O)[C@H](O)[C@H]1O (stereo not given in full) | inactive | – |
| CN(C)C(=O)Nc1ccccc1 | inactive | – |
| COc1ccc(COC=O)cc1 | inactive | – |
| CCCCCCCCC=O | inactive | – |
| CC(C)N1C(=O)c2ccccc2C1=O | inactive | – |
| CSc1ccc(C=O)cc1 | inactive | – |
| Cc1nccn1CC1CCc2c(c3ccccc3n2C)C1=O (stereo not given) | inactive | – |
| OC/C=C/c1ccccc1 | inactive | – |
| CCCCCCOC(=O)c1ccccc1O | 27.3 µM (active) | – |
| Cn1cnc2c(=O)[nH]c(N)nc21 | inactive | – |
| Cc1c(C)n(CCN(C)C)c2ccc(C(=O)OCCN(C)C)cc12 | 7.5 µM (active) | – |
